PubChem BioAssay AID720690 (Broad Institute, 2013)
Potency and affinity values are given separately. Unmarked numbers belong to inactive results.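 The calls were made as follows: active = every repeat run showing a signal drop whose fitted half-maximal concentration is at most twice the top tested concentration; inconclusive = repeat runs disagree, or flat partial drop, or poor fit; inactive = the rest.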

experiment: general mammalian cell viability loss – activator set, cherry-pick, cytotoxicity control for miR-122 modulator project, dose response (AID 720690); details: HEK293T viability, CellTiter-Glo luminescence, 48 h; series mostly up to 26 µM; activity change, negative = cytotoxicity: at the top concentration;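 also: 0% = neutral control wells and -100% = MG132 cytotoxic control wells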

| Compound | activity change, negative = cytotoxicity |
| --- | --- |
| O=C(C1CCCC1)N1C[C@H]2[C@@H](c3ccccc31)[C@H](CO)N2C(=O)Nc1cccc(F)c1 | 0.05% |
| COC(=O)C[C@@H]1CC[C@@H]2[C@@H](COc3ccc(NC(=O)c4cc(F)cc(F)c4)cc3C(=O)N2C)O1 | -13.6% |
| CCC(=O)N1C[C@H]2[C@@H](c3ccccc31)[C@H](CO)N2C(=O)Nc1ccccc1F | -2.63% [at 23.5 µM] |
| O=C(NCCCN1CCCC1)c1ccc(CSCc2cccc(Cl)c2)o1 | -0.033% |
| COCC(=O)N(C)C[C@H]1Oc2cc(-c3ccccc3F)ccc2S(=O)(=O)N([C@@H](C)CO)C[C@H]1C | -7.98% |
| C/C=C/c1ccc([C@H]2[C@@H](CO)N(C(C)=O)[C@@H]2CN(C(=O)COC)C(C)C)cc1 | 2.1% |
| COc1cc2nc(C3CCC3)n(NC(=O)C3CCCC(OC)C3)c(=O)c2cc1OC (configuration not stated) | 7.08% |
| C/C=C/c1ccc([C@H]2[C@@H](CO)N(C(=O)NC(C)C)[C@H]2CN(C)C(=O)CC)cc1 | 3.05% |
| CN1C(=O)c2cc(NC(=O)c3cccc(F)c3)ccc2OC[C@H]2O[C@H](CC(=O)N3CCc4ccccc4C3)CC[C@H]21 | -16.1% |
| C/C=C/c1ccc2c(c1)O[C@H](CN(C)C(=O)c1cnccn1)[C@H](C)CN([C@H](C)CO)S2(=O)=O | 8.36% |
| Cc1cnc(NC(=O)c2cc3c(C)nn(-c4ccccc4)c3s2)s1 | -35.6% |
| COc1cc(-c2nnc(-c3ccco3)o2)ccc1OCc1ccccc1 | -1.14% |
| CN1C(=O)c2cc(NC(=O)C3CCOCC3)ccc2OC[C@H]2O[C@H](CC(=O)NCc3ccc4c(c3)OCO4)CC[C@@H]21 | -11.5% |
| O=C(N[C@H]1CC[C@H](CCn2cc(C3(O)CCCC3)nn2)O[C@H]1CO)c1ccccc1F | -20.6% |
| CCCNC(=O)C[C@@H]1CC[C@@H]2[C@H](COc3ccc(NC(=O)Nc4ccccc4F)cc3C(=O)N2C)O1 | 2.78% |
| Cc1ccc(C(=O)n2nc(-c3ccccc3)nc2NCc2ccco2)cc1 | 12.1% |
| CN(C)CCNC(=O)C1CC(=O)N(c2ccc(F)c(Cl)c2)C1 (configuration not stated) | -5.76% |
| CCCC(=O)Nc1ccc2c(c1)C(=O)N(C)[C@@H]1CC[C@H](CC(=O)N3CCc4ccccc4C3)O[C@H]1CO2 | -5.47% |
| C/C=C/c1ccc([C@@H]2[C@@H](CN(C(=O)COC)C(C)C)N(C(C)=O)[C@H]2CO)cc1 | -16.8% |
| CCN(C[C@H]1N[C@@H](CO)[C@@H]1c1ccc(C2=CCCC2)cc1)C(=O)c1cccnc1 | -10.3% |
| COc1cccc(-c2ccc3c(c2)O[C@H](CN(C)C(=O)C2CCOCC2)[C@H](C)CN([C@@H](C)CO)S3(=O)=O)c1 | -9.25% |
| CN(C)CCCNC(=O)C[C@H]1CC[C@H]2[C@H](COc3ccc(NS(C)(=O)=O)cc3C(=O)N2C)O1 | -23.2% [at 23.5 µM] |
| CC#CCCCC(=O)Nc1ccccc1C(=O)O | 4.16% |
| CN1C(=O)c2cc(NC(=O)c3cccc(F)c3)ccc2OC[C@@H]2O[C@@H](CC(=O)NC3CCC3)CC[C@@H]21 | -15.9% |
| CNC(=O)C[C@H]1CC[C@@H]2[C@@H](COc3ccc(NC(=O)Nc4ccc(Cl)cc4)cc3C(=O)N2C)O1 | 2.16% [at 23.5 µM] |
| O=C(c1cccnc1)N1C[C@H]2[C@@H](c3ccccc31)[C@H](CO)N2C(=O)C1CCCC1 | -16.5% [at 23.5 µM] |
| CC(=O)N1[C@H](CN(C(=O)c2ccc(F)cc2)C(C)C)[C@@H](c2ccccc2)[C@@H]1CO | -6.51% |
